# What was measured:
# Assay in all cases: DAPPL (digital affinity profiling via proximity ligation, sequencing); 10 mM Tris-HCl pH 7.5, 50 mM NaCl, 1 mM DTT, 4% glycerol, room temperature, 30 min; GST-TFs on glutathione beads, 16-mer random dsDNA library, 0.1% formaldehyde crosslink after washing; high values mean tight binding
# [1] = biological target: T1, FLI1 (Homo sapiens, UniProt Q01543 1-452); details: protein: recombinant; tags: N-terminal GST; dsDNA, one strand shown
# T1 sequence: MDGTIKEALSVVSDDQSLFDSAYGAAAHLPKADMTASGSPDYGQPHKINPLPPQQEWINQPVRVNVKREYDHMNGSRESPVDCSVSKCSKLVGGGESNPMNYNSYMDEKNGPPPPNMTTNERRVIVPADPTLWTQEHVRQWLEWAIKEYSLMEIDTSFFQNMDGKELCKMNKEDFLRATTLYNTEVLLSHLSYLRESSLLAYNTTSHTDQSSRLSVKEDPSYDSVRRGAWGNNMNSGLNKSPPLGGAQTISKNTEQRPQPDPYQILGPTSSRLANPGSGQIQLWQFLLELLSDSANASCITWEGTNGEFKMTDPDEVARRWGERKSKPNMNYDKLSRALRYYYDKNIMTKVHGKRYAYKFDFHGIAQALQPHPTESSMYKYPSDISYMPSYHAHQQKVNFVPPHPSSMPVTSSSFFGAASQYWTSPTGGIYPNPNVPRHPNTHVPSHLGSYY
# How it was run: (§1)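 GST fusions of human transcription factors were expressed in yeast and captured with glutathione beads. Once given DNA barcodes and pooled alongside a tag-only sample, they were incubated for 30 min at room temperature with 200 nmole of a random double-stranded 16-mer DNA library in Tris/NaCl/DTT/glycerol buffer, then washed, crosslinked (0.1% formaldehyde), proximity-ligated, PCR-amplified and sequenced on an Illumina NextSeq500. The binding signal of each hexamer is its read frequency for a factor divided by its frequency for the tag-only sample.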
# [2] = biological target: T2, ELK1 (Homo sapiens, UniProt P19419 1-428); details: protein: recombinant; tags: N-terminal GST; dsDNA, one strand shown
# T2 sequence: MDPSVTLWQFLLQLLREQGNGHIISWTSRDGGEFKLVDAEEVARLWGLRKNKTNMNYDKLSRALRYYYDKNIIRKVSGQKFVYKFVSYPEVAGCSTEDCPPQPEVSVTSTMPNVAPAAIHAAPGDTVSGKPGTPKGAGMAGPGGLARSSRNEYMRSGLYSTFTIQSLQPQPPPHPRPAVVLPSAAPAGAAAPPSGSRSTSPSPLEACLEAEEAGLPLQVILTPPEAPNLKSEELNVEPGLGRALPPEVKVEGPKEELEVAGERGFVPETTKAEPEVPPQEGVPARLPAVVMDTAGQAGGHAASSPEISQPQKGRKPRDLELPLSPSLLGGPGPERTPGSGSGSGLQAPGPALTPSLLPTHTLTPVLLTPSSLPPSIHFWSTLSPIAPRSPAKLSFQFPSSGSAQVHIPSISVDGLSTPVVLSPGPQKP
# How it was run: as §1
# [3] = biological target: T3, GABPA (Homo sapiens, UniProt Q06546 1-454); details: protein: recombinant; tags: N-terminal GST; dsDNA, one strand shown
# T3 sequence: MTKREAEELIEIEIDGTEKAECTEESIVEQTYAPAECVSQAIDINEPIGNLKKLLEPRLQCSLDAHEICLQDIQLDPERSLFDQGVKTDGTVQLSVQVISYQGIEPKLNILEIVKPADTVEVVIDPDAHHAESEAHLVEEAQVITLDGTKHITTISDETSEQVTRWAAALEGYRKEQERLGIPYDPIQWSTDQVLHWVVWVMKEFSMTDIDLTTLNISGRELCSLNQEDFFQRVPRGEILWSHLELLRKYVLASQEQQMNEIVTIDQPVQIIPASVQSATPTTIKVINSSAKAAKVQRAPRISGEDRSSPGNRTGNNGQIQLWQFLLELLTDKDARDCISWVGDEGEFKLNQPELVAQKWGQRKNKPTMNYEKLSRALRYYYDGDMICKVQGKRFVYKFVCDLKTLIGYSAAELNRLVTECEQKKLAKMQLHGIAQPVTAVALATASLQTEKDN
# How it was run: as §1
# [4] = biological target: T4, ERG (Homo sapiens, UniProt P11308 1-479); details: protein: recombinant; tags: N-terminal GST; dsDNA, one strand shown
# T4 sequence: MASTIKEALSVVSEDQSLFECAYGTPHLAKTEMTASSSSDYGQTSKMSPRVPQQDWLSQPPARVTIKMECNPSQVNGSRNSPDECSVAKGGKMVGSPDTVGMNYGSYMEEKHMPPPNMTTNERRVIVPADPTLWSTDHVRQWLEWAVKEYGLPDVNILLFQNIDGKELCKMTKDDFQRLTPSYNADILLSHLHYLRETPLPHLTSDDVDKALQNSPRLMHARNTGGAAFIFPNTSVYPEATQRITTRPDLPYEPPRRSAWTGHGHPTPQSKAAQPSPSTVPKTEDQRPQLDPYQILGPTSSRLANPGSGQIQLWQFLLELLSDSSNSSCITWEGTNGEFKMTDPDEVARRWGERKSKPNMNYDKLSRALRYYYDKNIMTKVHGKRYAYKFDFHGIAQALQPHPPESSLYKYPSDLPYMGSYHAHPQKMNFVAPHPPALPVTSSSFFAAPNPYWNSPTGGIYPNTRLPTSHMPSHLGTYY
# How it was run: as §1
# [5] = biological target: ELF1 (Homo sapiens, UniProt P32519 1-619); details: protein: recombinant; tags: N-terminal GST; dsDNA, one strand shown
# How it was run: as §1
# [6] = biological target: T5, EHF (Homo sapiens, UniProt Q9NZC4 1-300); details: protein: recombinant; tags: N-terminal GST; dsDNA, one strand shown
# T5 sequence: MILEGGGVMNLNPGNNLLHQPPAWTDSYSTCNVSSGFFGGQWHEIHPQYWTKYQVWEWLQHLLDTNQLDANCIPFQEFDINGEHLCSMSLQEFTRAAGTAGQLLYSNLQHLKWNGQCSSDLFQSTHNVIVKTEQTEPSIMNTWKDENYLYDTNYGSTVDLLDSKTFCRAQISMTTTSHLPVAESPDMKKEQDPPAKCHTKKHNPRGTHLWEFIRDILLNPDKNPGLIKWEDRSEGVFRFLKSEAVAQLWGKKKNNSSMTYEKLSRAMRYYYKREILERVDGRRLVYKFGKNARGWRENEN
# How it was run: as §1
# [7] = biological target: SPI1 (Homo sapiens, UniProt P17947 1-270); details: protein: recombinant; tags: N-terminal GST; dsDNA, one strand shown
# How it was run: as §1
# [8] = biological target: SPIB (Homo sapiens, UniProt Q01892 1-262); details: protein: recombinant; tags: N-terminal GST; dsDNA, one strand shown
# How it was run: as §1
# [9] = biological target: T6, ELK3 (Homo sapiens, UniProt P41970 1-407); details: protein: recombinant; tags: N-terminal GST; dsDNA, one strand shown
# T6 sequence: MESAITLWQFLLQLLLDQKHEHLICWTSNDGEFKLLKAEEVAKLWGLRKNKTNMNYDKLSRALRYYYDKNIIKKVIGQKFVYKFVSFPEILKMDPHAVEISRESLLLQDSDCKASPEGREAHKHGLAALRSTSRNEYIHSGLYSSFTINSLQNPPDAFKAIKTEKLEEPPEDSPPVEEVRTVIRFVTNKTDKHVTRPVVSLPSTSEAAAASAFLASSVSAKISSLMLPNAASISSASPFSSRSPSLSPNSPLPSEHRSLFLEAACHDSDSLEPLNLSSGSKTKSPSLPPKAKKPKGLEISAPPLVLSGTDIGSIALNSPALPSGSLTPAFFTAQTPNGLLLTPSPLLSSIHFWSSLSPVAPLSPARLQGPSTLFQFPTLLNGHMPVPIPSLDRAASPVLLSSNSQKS
# How it was run: as §1
# [10] = biological target: T7, FEV (Homo sapiens, UniProt Q99581 1-238); details: protein: recombinant; tags: N-terminal GST; dsDNA, one strand shown
# T7 sequence: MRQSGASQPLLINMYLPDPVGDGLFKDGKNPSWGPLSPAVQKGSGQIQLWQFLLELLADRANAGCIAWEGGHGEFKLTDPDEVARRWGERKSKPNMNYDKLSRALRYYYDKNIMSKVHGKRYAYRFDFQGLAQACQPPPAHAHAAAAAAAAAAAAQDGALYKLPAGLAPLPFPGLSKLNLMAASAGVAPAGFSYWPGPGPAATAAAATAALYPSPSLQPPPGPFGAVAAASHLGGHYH
# How it was run: as §1
# [11] = biological target: ETV5 (Homo sapiens, UniProt P41161 1-510); details: protein: recombinant; tags: N-terminal GST; dsDNA, one strand shown
# How it was run: as §1
# [12] = biological target: HSF1 (Homo sapiens, UniProt Q00613 1-529); details: protein: recombinant; tags: N-terminal GST; chain copies: 3; dsDNA, one strand shown
# How it was run: as §1
# [13] = biological target: T8, SPIC (Homo sapiens, UniProt Q8N5J4 1-248); details: protein: recombinant; tags: N-terminal GST; dsDNA, one strand shown
# T8 sequence: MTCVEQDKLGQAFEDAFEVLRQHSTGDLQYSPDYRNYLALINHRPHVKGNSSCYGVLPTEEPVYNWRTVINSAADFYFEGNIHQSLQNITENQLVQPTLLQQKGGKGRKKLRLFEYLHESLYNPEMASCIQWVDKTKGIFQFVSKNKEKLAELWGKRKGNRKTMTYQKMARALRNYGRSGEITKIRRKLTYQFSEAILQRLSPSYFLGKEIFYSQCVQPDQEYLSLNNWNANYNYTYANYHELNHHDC
# How it was run: as §1
# [14] = biological target: ELF4 (Homo sapiens, UniProt Q99607 1-663); details: protein: recombinant; tags: N-terminal GST; dsDNA, one strand shown
# How it was run: as §1
# [15] = biological target: T9, ELK4 (Homo sapiens, UniProt P28324-2 1-405); details: protein: recombinant; tags: N-terminal GST; dsDNA, one strand shown
# T9 sequence: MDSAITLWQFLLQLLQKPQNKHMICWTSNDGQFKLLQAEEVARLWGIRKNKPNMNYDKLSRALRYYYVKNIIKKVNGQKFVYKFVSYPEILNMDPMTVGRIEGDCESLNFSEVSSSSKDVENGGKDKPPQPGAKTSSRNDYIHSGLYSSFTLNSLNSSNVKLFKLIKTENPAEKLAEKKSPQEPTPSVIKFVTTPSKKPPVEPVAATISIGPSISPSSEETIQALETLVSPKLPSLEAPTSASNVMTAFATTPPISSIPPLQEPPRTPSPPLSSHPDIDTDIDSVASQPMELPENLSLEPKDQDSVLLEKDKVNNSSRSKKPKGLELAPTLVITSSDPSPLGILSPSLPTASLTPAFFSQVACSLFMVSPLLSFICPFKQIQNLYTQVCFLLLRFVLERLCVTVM
# How it was run: as §1
# [16] = biological target: T10, ETV2 (Homo sapiens, UniProt O00321 1-342); details: protein: recombinant; tags: N-terminal GST; dsDNA, one strand shown
# T10 sequence: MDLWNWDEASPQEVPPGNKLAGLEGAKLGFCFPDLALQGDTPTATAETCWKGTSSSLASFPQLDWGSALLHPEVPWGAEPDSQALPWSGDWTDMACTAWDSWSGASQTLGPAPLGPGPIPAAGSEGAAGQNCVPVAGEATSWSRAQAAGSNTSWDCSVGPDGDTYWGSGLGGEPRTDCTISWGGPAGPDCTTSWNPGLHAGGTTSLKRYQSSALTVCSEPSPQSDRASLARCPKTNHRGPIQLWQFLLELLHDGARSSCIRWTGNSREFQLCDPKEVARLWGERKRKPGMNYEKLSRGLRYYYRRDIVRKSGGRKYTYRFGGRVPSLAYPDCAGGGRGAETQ
# How it was run: as §1
# [17] = biological target: T11, ELF3 (Homo sapiens, UniProt P78545 1-371); details: protein: recombinant; tags: N-terminal GST; dsDNA, one strand shown
# T11 sequence: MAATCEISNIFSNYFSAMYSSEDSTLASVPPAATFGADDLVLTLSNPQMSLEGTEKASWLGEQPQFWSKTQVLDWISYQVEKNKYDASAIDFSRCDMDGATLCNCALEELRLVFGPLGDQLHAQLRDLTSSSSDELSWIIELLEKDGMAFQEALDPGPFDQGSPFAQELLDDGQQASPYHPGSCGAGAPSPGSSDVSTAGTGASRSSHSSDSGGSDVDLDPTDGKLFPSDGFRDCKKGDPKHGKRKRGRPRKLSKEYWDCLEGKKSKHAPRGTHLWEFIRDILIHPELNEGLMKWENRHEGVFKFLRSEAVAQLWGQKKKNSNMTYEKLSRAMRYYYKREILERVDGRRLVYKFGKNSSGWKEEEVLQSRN
# How it was run: as §1
# [18] = biological target: CRX (Homo sapiens, UniProt O43186 1-299); details: protein: recombinant; tags: N-terminal GST; dsDNA, one strand shown
# How it was run: as §1
# [19] = biological target: ETV1 (Homo sapiens, UniProt P50549 1-477); details: protein: recombinant; tags: N-terminal GST; dsDNA, one strand shown
# How it was run: as §1
# Chain of CRX (O43186 whole entry): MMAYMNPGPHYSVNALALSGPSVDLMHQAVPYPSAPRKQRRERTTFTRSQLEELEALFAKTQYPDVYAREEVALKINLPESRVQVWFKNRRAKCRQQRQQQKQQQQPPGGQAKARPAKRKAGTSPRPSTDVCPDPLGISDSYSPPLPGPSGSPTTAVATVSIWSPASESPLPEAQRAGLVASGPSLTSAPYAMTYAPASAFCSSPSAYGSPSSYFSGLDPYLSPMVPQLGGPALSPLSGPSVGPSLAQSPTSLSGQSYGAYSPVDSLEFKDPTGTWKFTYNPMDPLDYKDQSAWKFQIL
# Chain of SPIB (Q01892 whole entry): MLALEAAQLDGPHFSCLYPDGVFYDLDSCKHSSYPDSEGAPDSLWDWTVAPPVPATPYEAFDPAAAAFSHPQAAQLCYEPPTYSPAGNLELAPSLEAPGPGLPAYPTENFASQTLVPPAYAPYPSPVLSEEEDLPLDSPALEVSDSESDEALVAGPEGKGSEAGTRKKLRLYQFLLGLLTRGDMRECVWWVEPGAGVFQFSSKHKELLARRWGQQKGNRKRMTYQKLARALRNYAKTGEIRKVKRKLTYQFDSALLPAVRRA
# Chain of ELF4 (Q99607 whole entry): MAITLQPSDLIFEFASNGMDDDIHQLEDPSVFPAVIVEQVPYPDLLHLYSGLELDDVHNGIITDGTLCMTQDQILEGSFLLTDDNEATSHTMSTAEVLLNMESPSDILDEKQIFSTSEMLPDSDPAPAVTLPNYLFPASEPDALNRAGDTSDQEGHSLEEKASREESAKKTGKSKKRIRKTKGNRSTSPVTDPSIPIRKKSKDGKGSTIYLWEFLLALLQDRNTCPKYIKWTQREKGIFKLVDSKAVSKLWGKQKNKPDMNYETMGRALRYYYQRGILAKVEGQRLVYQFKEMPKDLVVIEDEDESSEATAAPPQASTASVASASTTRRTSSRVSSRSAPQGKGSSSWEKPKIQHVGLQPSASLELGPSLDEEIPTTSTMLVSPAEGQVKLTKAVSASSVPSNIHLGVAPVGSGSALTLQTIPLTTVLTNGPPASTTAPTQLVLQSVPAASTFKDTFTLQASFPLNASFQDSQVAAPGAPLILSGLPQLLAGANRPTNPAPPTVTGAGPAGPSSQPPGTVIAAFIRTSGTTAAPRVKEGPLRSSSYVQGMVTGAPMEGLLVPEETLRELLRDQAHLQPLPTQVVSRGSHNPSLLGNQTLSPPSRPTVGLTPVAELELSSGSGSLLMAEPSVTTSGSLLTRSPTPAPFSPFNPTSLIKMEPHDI
# Chain of ETV5 (P41161 whole entry): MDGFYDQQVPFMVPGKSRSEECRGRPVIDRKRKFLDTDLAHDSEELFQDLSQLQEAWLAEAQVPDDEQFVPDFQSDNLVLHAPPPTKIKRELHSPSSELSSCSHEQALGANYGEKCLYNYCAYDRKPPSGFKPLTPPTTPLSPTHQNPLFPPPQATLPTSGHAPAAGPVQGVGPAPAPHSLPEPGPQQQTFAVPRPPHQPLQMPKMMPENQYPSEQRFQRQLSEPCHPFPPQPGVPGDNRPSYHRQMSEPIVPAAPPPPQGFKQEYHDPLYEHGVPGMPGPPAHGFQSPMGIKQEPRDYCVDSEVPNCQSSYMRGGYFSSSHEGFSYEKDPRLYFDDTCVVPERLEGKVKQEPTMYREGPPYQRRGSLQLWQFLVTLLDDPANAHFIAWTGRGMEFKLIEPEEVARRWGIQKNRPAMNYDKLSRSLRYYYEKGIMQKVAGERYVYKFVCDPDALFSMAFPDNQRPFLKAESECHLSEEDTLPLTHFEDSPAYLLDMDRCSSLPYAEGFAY
# Chain of ETV1 (P50549 whole entry): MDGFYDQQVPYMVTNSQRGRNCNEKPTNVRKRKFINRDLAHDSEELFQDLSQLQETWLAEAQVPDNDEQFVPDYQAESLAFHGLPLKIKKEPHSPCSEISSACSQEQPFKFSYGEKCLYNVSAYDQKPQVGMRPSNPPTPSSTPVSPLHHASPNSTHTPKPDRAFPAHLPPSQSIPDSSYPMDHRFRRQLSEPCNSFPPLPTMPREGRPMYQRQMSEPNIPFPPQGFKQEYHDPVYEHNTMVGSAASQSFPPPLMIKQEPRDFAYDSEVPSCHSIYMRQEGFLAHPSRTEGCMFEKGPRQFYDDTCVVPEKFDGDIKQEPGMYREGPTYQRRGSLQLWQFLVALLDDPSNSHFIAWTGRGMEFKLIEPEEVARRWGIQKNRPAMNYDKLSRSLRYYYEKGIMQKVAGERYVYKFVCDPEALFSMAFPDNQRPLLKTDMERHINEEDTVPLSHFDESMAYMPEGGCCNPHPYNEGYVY
# Chain of HSF1 (Q00613 whole entry): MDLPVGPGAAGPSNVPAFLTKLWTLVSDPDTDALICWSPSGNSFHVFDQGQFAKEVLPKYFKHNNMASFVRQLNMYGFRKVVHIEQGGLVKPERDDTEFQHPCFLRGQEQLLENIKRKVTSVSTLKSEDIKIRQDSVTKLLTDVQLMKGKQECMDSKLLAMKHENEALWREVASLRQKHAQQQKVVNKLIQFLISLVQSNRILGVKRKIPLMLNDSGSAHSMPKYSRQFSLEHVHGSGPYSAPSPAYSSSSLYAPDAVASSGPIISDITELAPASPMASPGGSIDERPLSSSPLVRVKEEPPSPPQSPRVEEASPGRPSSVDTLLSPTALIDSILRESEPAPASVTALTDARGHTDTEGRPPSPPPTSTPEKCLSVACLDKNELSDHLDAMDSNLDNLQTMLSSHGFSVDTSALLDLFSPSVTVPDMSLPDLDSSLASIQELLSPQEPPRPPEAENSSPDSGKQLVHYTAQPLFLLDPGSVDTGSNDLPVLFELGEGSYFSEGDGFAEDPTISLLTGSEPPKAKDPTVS
# Chain of ELF1 (P32519 whole entry): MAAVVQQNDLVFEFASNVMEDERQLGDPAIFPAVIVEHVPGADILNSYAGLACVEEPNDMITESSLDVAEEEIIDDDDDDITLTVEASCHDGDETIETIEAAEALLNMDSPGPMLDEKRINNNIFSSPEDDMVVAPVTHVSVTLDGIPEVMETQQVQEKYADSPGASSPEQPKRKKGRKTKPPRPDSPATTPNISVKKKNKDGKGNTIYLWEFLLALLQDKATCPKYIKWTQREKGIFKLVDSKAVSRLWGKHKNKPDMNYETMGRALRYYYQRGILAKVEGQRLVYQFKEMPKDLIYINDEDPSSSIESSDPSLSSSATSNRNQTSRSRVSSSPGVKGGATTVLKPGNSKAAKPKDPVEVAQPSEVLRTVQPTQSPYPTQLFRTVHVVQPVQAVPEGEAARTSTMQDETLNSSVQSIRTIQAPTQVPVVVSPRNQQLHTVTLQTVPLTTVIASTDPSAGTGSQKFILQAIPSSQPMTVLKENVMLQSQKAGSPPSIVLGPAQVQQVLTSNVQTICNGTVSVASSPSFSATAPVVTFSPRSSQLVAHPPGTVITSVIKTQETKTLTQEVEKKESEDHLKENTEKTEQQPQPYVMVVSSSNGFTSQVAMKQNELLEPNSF
sequence,measurement,setting,value
TGTCCT,binding signal,[1],"1.37 fold enrichment (6-mer frequency, TF over GST control)"
same,binding signal,[2],"1.38 fold enrichment (6-mer frequency, TF over GST control)"
same,binding signal,[3],"1.58 fold enrichment (6-mer frequency, TF over GST control)"
same,binding signal,[4],"1.38 fold enrichment (6-mer frequency, TF over GST control)"
same,binding signal,[5],"1.5 fold enrichment (6-mer frequency, TF over GST control)"
same,binding signal,[6],"1.52 fold enrichment (6-mer frequency, TF over GST control)"
same,binding signal,[7],"1.44 fold enrichment (6-mer frequency, TF over GST control)"
same,binding signal,[8],"1.54 fold enrichment (6-mer frequency, TF over GST control)"
same,binding signal,[9],"1.41 fold enrichment (6-mer frequency, TF over GST control)"
same,binding signal,[10],"1.45 fold enrichment (6-mer frequency, TF over GST control)"
same,binding signal,[11],"1.56 fold enrichment (6-mer frequency, TF over GST control)"
same,binding signal,[12],"1.06 fold enrichment (6-mer frequency, TF over GST control)"
same,binding signal,[13],"1.53 fold enrichment (6-mer frequency, TF over GST control)"
same,binding signal,[14],"1.4 fold enrichment (6-mer frequency, TF over GST control)"
same,binding signal,[15],"1.28 fold enrichment (6-mer frequency, TF over GST control)"
same,binding signal,[16],"1.67 fold enrichment (6-mer frequency, TF over GST control)"
same,binding signal,[17],"1.46 fold enrichment (6-mer frequency, TF over GST control)"
same,binding signal,[18],"1.12 fold enrichment (6-mer frequency, TF over GST control)"
same,binding signal,[19],"1.55 fold enrichment (6-mer frequency, TF over GST control)"

# — PMC7862700, “An all-to-all approach to the identification of sequence-specific readers for epigenetic DNA modifications on cytosine”
